Data reported in PubChem BioAssay (Tox21).
Calls of active or inactive are those of the source. Entries that show only a call come without a potency. The call rests on the fitted dose curve; in most records, active means well fitted curve in the direction sought with a large enough effect in the repeat runs; inconclusive means weak or mixed curves; inactive means flat fitted curve, though single readings scatter.

experiment: qHTS assay to test for compound auto fluorescence at 535 nm (green) in HepG2 cell free culture (AID 720686); details: Cell-free medium, green autofluorescence 485/535 nm; series mostly up to 46 µM

Q: With `CC12CCC(C1)C(C)(C)C2=O` (configuration not stated) as the molecule, how does the Potency read?
A: inactive

Q: For `CCCCCCCC/C=C\CCCCCCCC(=O)N(CCO)CCO`, which Potency is on record?
A: inactive

Q: For `C[C@H](O)CN(C)C`, which Potency is on record?
A: inactive

Q: Which Potency does the source give for `C[C@H](Cc1ccc(O)c(O)c1)[C@@H](C)Cc1ccc(O)c(O)c1` here?
A: inactive

Q: For `CCCOC(=O)c1ccc(O)cc1`, which Potency is on record?
A: inactive

Q: For `NCC1CCC(C(=O)O)CC1` (configuration not stated), which Potency is on record?
A: inactive

Q: Which Potency does the source give for `CN(C)CCc1c[nH]c2ccc(Cn3cncn3)cc12` here?
A: inactive

Q: Which Potency does the source give for `CN(Cc1ccccc1)Cc1ccccc1` here?
A: inactive

Q: With `CN1C(=O)C[C@@H](C(=O)N[C@@H](Cc2cnc[nH]2)C(=O)N2CCC[C@H]2C(N)=O)NC1=O` as the molecule, how does the Potency read?
A: inactive

Q: For `O=C(N[C@H](CO)[C@H](O)c1ccc([N+](=O)[O-])cc1)C(Cl)Cl`, which Potency is on record?
A: inactive

Q: With `COc1cc(NS(C)(=O)=O)ccc1Nc1c2ccccc2nc2ccccc12` as the molecule, how does the Potency read?
A: inactive

Q: For `N[C@@H](Cc1ccc(O)c(O)c1)C(=O)O`, which Potency is on record?
A: inactive

Q: With `CCCn1c(=O)[nH]c(=O)c2[nH]cnc21` as the molecule, how does the Potency read?
A: inactive

Q: With `N=C(N)c1ccc(/C=C/c2ccc(C(=N)N)cc2O)cc1` as the molecule, how does the Potency read?
A: inactive

Q: Which Potency does the source give for `O=C1c2ccccc2-c2n[nH]c3cccc1c23` here?
A: inactive

Q: With `O=C1CC[C@@H](C(=O)N[C@H]2C[C@@H]2c2ccccc2)N1` as the molecule, how does the Potency read?
A: inactive

Q: With `CC12CCC(C[N+](C)(CCC[N+](C)(C)C)C1)C2(C)C` (configuration not stated) as the molecule, how does the Potency read?
A: inactive

Q: For `CC(O)(c1ccc(Cl)cc1)c1ccc(Cl)cc1`, which Potency is on record?
A: inactive

Q: For `CC(C)(COP(=O)(O)OP(=O)(O)OC[C@H]1O[C@@H](n2cnc3c(N)ncnc32)[C@H](O)[C@@H]1OP(=O)(O)O)C(O)C(=O)NCCC(=O)NCCS` (some centres not stated), which Potency is on record?
A: inactive

Q: With `CN=C(N)NCCC[C@H](N)C(=O)O` as the molecule, how does the Potency read?
A: inactive

Q: For `Cc1cc(CC(C)CC(C)(C)C)n(O)c(=O)c1` (configuration not stated) (tested in a mixture with another compound), which Potency is on record?
A: inactive

Q: For `O=P(O)(O)CP(=O)(O)O`, which Potency is on record?
A: inactive

Q: For `CC(=O)OCC(=O)[C@@]1(O)CC[C@H]2[C@@H]3C[C@H](C)C4=CC(=O)C=C[C@]4(C)[C@H]3[C@@H](O)C[C@@]21C`, which Potency is on record?
A: inactive

Q: For `CCCOC(=O)c1ccccc1O`, which Potency is on record?
A: inactive

Q: For `CCCCCCCCCCCCCCCCCCNC(=O)OC1CCN(C(=O)OC[C@H](COC(=O)N(Cc2cccc[n+]2CC)C(=O)c2ccccc2OC)OC)CC1`, which Potency is on record?
A: inactive

Q: For `CC(Cc1ccc(O)c(O)c1)C(C)Cc1ccc(O)c(O)c1` (configuration not stated), which Potency is on record?
A: inactive

Q: With `CCCCCCCC[N+](C)(C)CCCCCCCC` as the molecule, how does the Potency read?
A: inactive

Q: With `CC(CNC(=O)c1cccnc1)NC(=O)c1cccnc1` (configuration not stated) as the molecule, how does the Potency read?
A: inactive

Q: Which Potency does the source give for `O=C(O)COc1ccccc1/C=N/NC(=O)c1ccncc1` here?
A: inactive

Q: For `O=C(O)CCCC/C=C(\c1ccccc1)c1cccnc1`, which Potency is on record?
A: inactive

Q: Which Potency does the source give for `CCC1OC(=O)C[C@@H](O)[C@H](C)[C@@H](O[C@@H]2O[C@H](C)C[C@H](N(C)C)[C@H]2O)[C@@H](CC=O)C[C@@H](C)C(=O)/C=C/[C@]2(C)OC2C1C` (some centres not stated) here?
A: inactive

Q: With `SC1CCCCC1` as the molecule, how does the Potency read?
A: inactive

Q: Which Potency does the source give for `NC[C@H]1O[C@H](O[C@H]2[C@H](O)[C@@H](O[C@H]3O[C@H](CO)[C@@H](O)[C@H](N)[C@H]3O)[C@H](N)C[C@@H]2N)[C@H](N)C[C@@H]1O` here?
A: inactive

Q: With `NCC[C@H](O)C(=O)N[C@@H]1C[C@H](N)[C@@H](O[C@H]2O[C@H](CN)CC[C@H]2N)[C@H](O)[C@H]1O[C@H]1O[C@H](CO)[C@@H](O)[C@H](N)[C@H]1O` as the molecule, how does the Potency read?
A: inactive

Q: For `CN1[C@@H](CC(=O)c2ccccc2)CCC[C@H]1C[C@H](O)c1ccccc1`, which Potency is on record?
A: inactive

Q: Which Potency does the source give for `CN1CCN(CCCN2c3ccccc3Sc3ccc(Cl)cc32)CC1` here?
A: inactive

Q: For `CCCCCCCCCC[N+](C)(CCCCCCCCCC)CCC[Si](OC)(OC)OC`, which Potency is on record?
A: inactive
